Holding throughout (assay): NCI-60 one-dose screen, 48 h (100 = growth as untreated, 0 = no growth, -100 = all killed)
In one test the test system is SR leukemia. The conditions noted are these: 10 µM unless noted.
A further test relates to RPMI-8226 leukemia. The settings on record: 10 µM unless noted.
The test system of a further test is OVCAR-8 ovarian. The settings on record: 10 µM unless noted.
A further test has as its system OVCAR-5 ovarian. The conditions noted are these: 10 µM unless noted.
In a further test the test system is OVCAR-4 ovarian. The conditions noted are these: 10 µM.
A further test concerns SK-OV-3 ovarian. The conditions noted are these: 10 µM unless noted.
Another test relates to IGROV1 ovarian. The settings on record: 10 µM unless noted.
For a further test, the system named is OVCAR-3 ovarian. The conditions noted are these: 10 µM unless noted.
The test system of another test is HS 578T breast. The conditions noted are these: 10 µM unless noted.
The test system of a further test is NCI/ADR-RES ovarian. The settings on record: 10 µM unless noted.
Another test deals with T-47D breast. The conditions noted are these: 10 µM unless noted.
The next test relates to BT-549 breast. The conditions noted are these: 10 µM unless noted.
The next test relates to SW-620 colon. The conditions noted are these: 10 µM unless noted.
For a further test, the system named is MCF7 breast. The conditions noted are these: 10 µM unless noted.
The next test concerns HCT-116 colon. The settings on record: 10 µM unless noted.
The subject of a further test is HCC-2998 colon. The settings on record: 10 µM unless noted.
The test system of the next test is KM12 colon. The settings on record: 10 µM unless noted.
For another test, the system named is MDA-MB-435 melanoma. The conditions noted are these: 10 µM unless noted.

Molecules are shown by their SMILES. The panel holds about 83,000 compounds, 20% with a hit somewhere; the sample as a whole holds those more often.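 In brief: 96-well plates, 48 h treatment, single concentration, percent growth endpoint.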 Values without a mark were called inactive. The source made the active and inactive calls. Rule for the calls: active = growth percent below 10; inactive = the rest.

As to `CCOC(=O)c1c[nH]n2c(=S)ncnc12`, the growth with SR leukemia was 107%; in the test with RPMI-8226 leukemia, 107%; with OVCAR-8 ovarian, 104%; with OVCAR-5 ovarian it was 103%; with OVCAR-4 ovarian it was 101%; with SK-OV-3 ovarian it was 103%. For the same compound, the growth in the test with IGROV1 ovarian is 121%; with OVCAR-3 ovarian, 99.5%; in the test on HS 578T breast, 118%; in the test on NCI/ADR-RES ovarian it was 99.1%; with T-47D breast, 98.7%; with BT-549 breast it was 108%. Further, the growth in the test on SW-620 colon is 112%; with MCF7 breast, 96.3%; in the test on HCT-116 colon, 101%; with HCC-2998 colon it was 112%; with KM12 colon it was 99.9%.

On to `O=[N+]([O-])c1cccc(N=NNc2cccc([N+](=O)[O-])c2)c1`, for which the growth was 95.1% in the test with SR leukemia; 86% in the test on RPMI-8226 leukemia; 99.5% with OVCAR-8 ovarian; 94.6% in the test with OVCAR-5 ovarian; 88.7% in the test on OVCAR-4 ovarian; 104% with SK-OV-3 ovarian. Also, the growth in the test with IGROV1 ovarian is 125%; in the test with OVCAR-3 ovarian, 101%; in the test on HS 578T breast, 101%; in the test with NCI/ADR-RES ovarian it was 94.4%; in the test on T-47D breast, 76.3%; in the test with BT-549 breast it was 101%. Further, the growth in the test on SW-620 colon was 91.7%; in the test with MCF7 breast, 65.3%; with HCT-116 colon, 114%; in the test with HCC-2998 colon, 104%; in the test with KM12 colon, 95.2%.

For `COc1ccc(N(c2nc(-c3ccc([N+](=O)[O-])cc3)cs2)C(C)C)cc1`, the growth in the test on SR leukemia is 66.5%; in the test on RPMI-8226 leukemia, 52.7%; with OVCAR-8 ovarian, 89.6%; in the test with OVCAR-5 ovarian, 109%; in the test with OVCAR-4 ovarian, 70%; in the test on SK-OV-3 ovarian, 81.7%. Also, the growth was 80.4% in the test on IGROV1 ovarian; 81.1% in the test on OVCAR-3 ovarian; 85% in the test with HS 578T breast; 86.2% in the test with NCI/ADR-RES ovarian; 53.4% in the test with T-47D breast; 97% in the test with BT-549 breast. The growth in the test on MDA-MB-435 melanoma was 89%; in the test on SW-620 colon, 88.1%; with HCT-116 colon it was 76.3%; in the test on HCC-2998 colon, 101%; with KM12 colon, 75.7%.

With `O=S(=O)(NCCNc1nccc(-c2c(-c3cccc(F)c3)nc3occn23)n1)c1ccc(C(F)(F)F)cc1`, the growth in the test with SR leukemia is 88.3%; in the test on RPMI-8226 leukemia, 75.5%; in the test on OVCAR-8 ovarian, 87.5%; in the test with OVCAR-5 ovarian, 102%; in the test with OVCAR-4 ovarian, 87.6%; with SK-OV-3 ovarian, 79.5%. In addition, the growth in the test with IGROV1 ovarian is 77%; in the test with OVCAR-3 ovarian, 99.1%; in the test on HS 578T breast it was 74.3%; with NCI/ADR-RES ovarian it was 95.5%; with T-47D breast, 61.9%; in the test with BT-549 breast it was 106%. Further, the growth with MDA-MB-435 melanoma is 76.3%; with SW-620 colon, 101%; with HCT-116 colon, 76.5%; in the test with HCC-2998 colon it was 125%; with KM12 colon, 92%.

Turning to `COc1ccc(/C=C(/C(=O)c2ccc(Cl)cc2)C(=O)C(F)(F)F)cc1`, the growth in the test on SR leukemia is 76.2%; in the test with RPMI-8226 leukemia, 90.2%; in the test on OVCAR-8 ovarian, 102%; with OVCAR-5 ovarian it was 103%; in the test on OVCAR-4 ovarian, 96.3%; in the test on SK-OV-3 ovarian, 100%. Also, the growth in the test on IGROV1 ovarian was 96%; with OVCAR-3 ovarian it was 98.7%; with HS 578T breast, 96.2%; with NCI/ADR-RES ovarian it was 95.8%; with T-47D breast, 90.3%; in the test on BT-549 breast, 111%. Further, the growth is 101% with SW-620 colon, 77.2% in the test with MCF7 breast, 101% with HCT-116 colon and 93.4% in the test on HCC-2998 colon.

With `Cc1ccc(S(=O)(=O)NCCCNc2nccc(-c3c(-c4cccc(F)c4)nc4occn34)n2)cc1`, the growth in the test with SR leukemia was 87.9%; in the test on RPMI-8226 leukemia, 54.8%; in the test with OVCAR-8 ovarian, 65%; in the test on OVCAR-5 ovarian it was 96.5%; in the test with OVCAR-4 ovarian it was 73.4%; in the test on SK-OV-3 ovarian, 68.3%. Also, the growth in the test on IGROV1 ovarian is 48.1%; in the test with OVCAR-3 ovarian it was 89.7%; with HS 578T breast, 68%; in the test with NCI/ADR-RES ovarian it was 85%; with T-47D breast it was 39.5%; in the test on BT-549 breast it was 92.1%. Moreover, the growth is 43.4% in the test on MDA-MB-435 melanoma; 76.8% in the test on SW-620 colon; 53.6% in the test on HCT-116 colon; 117% with HCC-2998 colon; 77.6% in the test on KM12 colon.

As for `Cn1cc(-c2noc(-c3cn(C)c4ncc(F)cc34)n2)c2cc(Br)ccc21`, the growth in the test with SR leukemia was 37.1%; with RPMI-8226 leukemia, 87.9%; in the test on OVCAR-8 ovarian, 55.2%; in the test with OVCAR-5 ovarian, 64.4%; in the test on OVCAR-4 ovarian, -40.3% (active); in the test with SK-OV-3 ovarian, 84.4%. Moreover, the growth was 73.3% with IGROV1 ovarian; 38.5% with OVCAR-3 ovarian; 58.7% in the test on HS 578T breast; 61.5% in the test with NCI/ADR-RES ovarian; 25.2% in the test with T-47D breast; 72.3% with MDA-MB-435 melanoma. Besides, the growth with SW-620 colon is 57.3%; with MCF7 breast, 51.8%; in the test with HCT-116 colon, 32.7%; in the test on HCC-2998 colon, 107%; in the test on KM12 colon, 58.1%.

Turning to `Cc1cc(C)c(O)c(CNCCCCCCNCc2cc(C)cc(C)c2O)c1`, the growth in the test with SR leukemia is -48.3% (active); with RPMI-8226 leukemia it was -20.8% (active); in the test on OVCAR-8 ovarian, -12.4% (active); with OVCAR-5 ovarian, 13.9%; in the test on OVCAR-4 ovarian it was 46.1%; in the test with SK-OV-3 ovarian it was 84.9%. In addition, the growth was 36.4% in the test with IGROV1 ovarian; 22% in the test on OVCAR-3 ovarian; -44.9% (active) in the test on HS 578T breast; 8.8% (active) in the test with NCI/ADR-RES ovarian; -60.8% (active) in the test with T-47D breast; -90.8% (active) in the test on MDA-MB-435 melanoma. The growth was -75.4% (active) in the test on SW-620 colon; -81.4% (active) with MCF7 breast; -42.9% (active) with HCT-116 colon; -84.3% (active) with HCC-2998 colon; -38.2% (active) with KM12 colon.

For the compound `O=C(Nc1cc(F)cc2cccnc12)c1cnc(N2CCNCC2)cn1`, the growth in the test with SR leukemia was 29.5%; in the test on RPMI-8226 leukemia, 93.1%; in the test on OVCAR-8 ovarian, 72.4%; in the test on OVCAR-5 ovarian, 83.4%; with OVCAR-4 ovarian, 11.2%; in the test on SK-OV-3 ovarian, 100%. Further, the growth in the test with IGROV1 ovarian was 43.5%; in the test on OVCAR-3 ovarian, 6.04% (active); with HS 578T breast, 82.2%; with NCI/ADR-RES ovarian it was 87.6%; in the test with T-47D breast, 18%; in the test with MDA-MB-435 melanoma, 77.3%. Further, the growth in the test with SW-620 colon was 40.9%; in the test with MCF7 breast, 10.2%; in the test with HCT-116 colon it was 11%; with HCC-2998 colon it was 85.6%; in the test on KM12 colon, 81.2%.

Values taken from PubChem BioAssay (NCI).
